Common to all, as to assay type: functional
The subject of experiment [1] is Plasmodium falciparum. The experiment in a line: GSK_TCMDC: Inhibition of Plasmodium falciparum 3D7 in whole red blood cells, using parasite LDH activity as an index of growth. Test compounds present at 2uM.
The test system of experiment [2] is Plasmodium falciparum. Briefly: GSK_TCMDC: Inhibition of Plasmodium falciparum Dd2 in whole red blood cells, using parasite LDH activity as an index of growth. Test compounds present at 2uM.
In the next experiment the test system is HepG2. Briefly: GSK_TCMDC: Percent inhibition of human HepG2 cell line. Test compounds present at 10uM.

For orientation: Inhibition means the share of the control response that was lost under treatment. Read a low Inhibition as a response near the control. As for `O=C1NC(c2ccccc2)C2(CCN(CC(O)COc3cccc4ncccc34)CC2)O1` (stereo unspecified), the Inhibition in the experiment with Plasmodium falciparum [1] is recorded as 92%; with Plasmodium falciparum [2] it was 95%; with HepG2 it was 5%.

On to `CC(=O)Nc1nc(C(=O)Nc2ccc(-c3ccc(-c4nc5cccc(C)c5[nH]4)cc3)cc2)cs1`, for which the figures for the Inhibition in the experiment with Plasmodium falciparum [1], in the experiment on Plasmodium falciparum [2] and in the experiment with HepG2 were 100%, 53% and 42%, respectively.

For the molecule `O=C(COc1ccccc1)Nn1cnc2ccccc21`, the Inhibition in the experiment with Plasmodium falciparum [1] worked out at 91%; with Plasmodium falciparum [2], 0%; with HepG2, 2%.

`CN1CCC(NCc2ccc(-c3ccc(S(=O)(=O)NCc4ccccc4)s3)cc2)CC1.O=C(O)C(F)(F)F`: the Inhibition in the experiment with Plasmodium falciparum [1] is 99%; with Plasmodium falciparum [2], 95%; in the experiment on HepG2, 77%.

In the case of `Cl.O=C(Nc1ccccc1)c1cccc(Nc2nccc(Nc3ccc(Oc4ccccc4)cc3)n2)c1`, the Inhibition with Plasmodium falciparum [1] is 98%; in the experiment with Plasmodium falciparum [2], 11%; in the experiment with HepG2, 6%.

On to `O=C(Nc1ccc(OC2CCN(Cc3ccc(F)cc3)C2)c(Cl)c1)c1ccco1.O=C(O)C(F)(F)F` (stereo unspecified), for which the values for the Inhibition in the experiment with Plasmodium falciparum [1], with Plasmodium falciparum [2] and in the experiment with HepG2 were 96%, 97% and 9%, respectively.

With `O=C(NC1CCN(Cc2ccc3c(c2)OCCO3)CC1)c1ccc(-c2cccc(Cl)c2)s1.O=C(O)C(F)(F)F`, the Inhibition is 93% in the experiment on Plasmodium falciparum [1], 9% in the experiment with Plasmodium falciparum [2] and 46% in the experiment with HepG2.

Consider `CC(C)N1CCN(C(=O)c2ccc(CNCCCN3CCN(c4cccc(Cl)c4Cl)CC3)o2)CC1.Cl`, for which the Inhibition in the experiment with Plasmodium falciparum [1] is 98%; with Plasmodium falciparum [2], 36%; with HepG2, 41%.

For the molecule `Nc1ncc(-c2cn[nH]c2)cc1-c1nc2ccc(F)cc2[nH]1`, the Inhibition with Plasmodium falciparum [1] is 100%; in the experiment on Plasmodium falciparum [2], 53%; with HepG2, 38%.

Take `CCc1c(CCNCCCCCCNCCc2ccc([N+](=O)[O-])cc2)ccc(OC)c1OC.Cl`: the Inhibition in the experiment with Plasmodium falciparum [1] came to 100%; in the experiment on Plasmodium falciparum [2] it was 2%; in the experiment on HepG2, 35%.

Regarding `CCOc1cc(C)ccc1C1CCN(CCCCNC(=O)c2coc(-c3ccc(Cl)cc3)c2)CC1.Cl`, the Inhibition worked out at 92% in the experiment with Plasmodium falciparum [1], 30% in the experiment with Plasmodium falciparum [2] and 34% in the experiment on HepG2.

As to `Nc1ccc(-c2nc3cc(Oc4ccc5[nH]c(-c6ccc(N)cc6)nc5c4)ccc3[nH]2)cc1`, the Inhibition in the experiment on Plasmodium falciparum [1] is on record as 100%; in the experiment with Plasmodium falciparum [2], 99%; in the experiment with HepG2 it was 18%.

In the case of `O=C1COC2(CN1CC1CCN(Cc3ccc(O)c(Cl)c3)C1)c1ccccc1-c1ccccc12.O=CO` (stereo unspecified), the Inhibition worked out at 93% with Plasmodium falciparum [1], 50% in the experiment on Plasmodium falciparum [2] and 6% in the experiment on HepG2.

Regarding `COc1ccc(N2CCN(CCCCNC(=O)c3ccc(NC(=O)c4cc(Cl)cc(Cl)c4)cc3)CC2)c(OC)c1.Cl`, the Inhibition in the experiment on Plasmodium falciparum [1] stood at 100%; in the experiment with Plasmodium falciparum [2], 84%; in the experiment with HepG2, 21%.

For the molecule `CCc1cn(C)c2c(N3CCCC3=O)cc(C(=O)N[C@@H](Cc3ccccc3)[C@H](O)CNC(C)(C)CCCC(C)C)cc12`, the Inhibition was 97% with Plasmodium falciparum [1], 98% in the experiment on Plasmodium falciparum [2] and 15% with HepG2.

On to `COc1cc(NC(=O)Nc2ccnc3ccccc23)cc(OC)c1.Cl`, for which the results for the Inhibition in the experiment with Plasmodium falciparum [1], with Plasmodium falciparum [2] and with HepG2 were 98%, 34% and 11%, respectively.

In the case of `COc1ccc(NC(=O)c2ccc(Br)c(C)c2)cc1N1CCN(CCCc2c[nH]c3ccccc23)CC1`, the Inhibition in the experiment on Plasmodium falciparum [1] was 100%; in the experiment with Plasmodium falciparum [2] it was 64%; in the experiment on HepG2 it was 21%.

Consider `O=C(NC1CCN(CCCOc2ccnc3cc(Cl)ccc23)C1)c1ccc(Br)cc1` (stereo unspecified), for which the figures for the Inhibition in the experiment with Plasmodium falciparum [1], in the experiment with Plasmodium falciparum [2] and in the experiment on HepG2 were 86%, 87% and 21%, respectively.

For the molecule `C[C@@H](C(N)=O)N1CCCCC1c1ccc(OCc2cccc(F)c2)cc1` (stereo partly specified), the Inhibition is 84% with Plasmodium falciparum [1], 96% in the experiment with Plasmodium falciparum [2] and 79% with HepG2.

Regarding `CCc1ccc(OCc2ccccc2C(=O)Nc2ccc3nc(C)cc(N)c3c2)cc1.Cl`, the Inhibition with Plasmodium falciparum [1] is 99%; with Plasmodium falciparum [2], 74%; in the experiment with HepG2, 98%.

As for `Cc1ccc(-c2nnc(-c3ccc(C(=O)NC4CCN(Cc5ccc(C#N)cc5)CC4)cc3)o2)cc1Br`, the Inhibition with Plasmodium falciparum [1] was 91%; with Plasmodium falciparum [2] it was 7%; in the experiment on HepG2, 41%.

On to `Cl.NC1CCN(CCc2ccc(NS(=O)(=O)c3cccc4ccccc34)cc2)CC1`, for which the results for the Inhibition in the experiment on Plasmodium falciparum [1], in the experiment on Plasmodium falciparum [2] and in the experiment on HepG2 were 94%, 4% and 21%, respectively.
